Assay results as given in the supplement of paper PMC10849652.
Of roughly 7,900 targets only a part is listed; those with a hit were picked by preference. About 0.6% of all pairs of compound and target were hits.

How the values were obtained:
Assay in all cases: log2 fold change, soluble protein after heating vs DMSO (PISA); higher = thermal stabilisation; K562 cells, 10 uM, 30 min; active = over 0.2 and 3.5 SD of the protein, either way, in both replicates (recomputed)
[1] = compound: CC1=C(C=C(C=C1)NC(=O)C2=CC(=CC=C2)C(C)(C)C#N)NC3=CC4=C(C=C3)N=CN(C4=O)C
Summary of the method: (§1)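 Soluble protein was quantified by TMTpro 16plex LC-MS/MS after channel sums were equalised. It was obtained as the supernatant after 21,000xg for 90 min from pooled aliquots of K562 cells (2×10^6 cells/mL, 10 μM compound, 30 min) heated for 3 min across 48°C-58°C and extracted in PBS with 0.5% NP-40 at 4°C. Thermal stability values are relative to control samples and come from duplicates. They are given as log2 fold changes.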

[2] = compound: CC1=C(C=C(C=C1)NC(=O)C2=CC(=CC=C2)N(C)C)NC(=O)C3=CC=C(C=C3)O
Summary of the method: as §1

[3] = compound: CC1=CC=C(C=C1)SC2=C3C=C(SC3=CN=C2)C(=O)N
Summary of the method: as §1

[4] = compound: CC1=NC(=CC=C1)C2=C(N=C(N2)C(C)(C)C)C3=CC4=NC=CN=C4C=C3
Summary of the method: as §1

Nexturastat A = compound: CCCCN(Cc1ccc(C(=O)NO)cc1)C(=O)Nc1ccccc1 [Nexturastat A]
Summary of the method: as §1

vemurafenib = compound: CCCS(=O)(=O)Nc1ccc(F)c(C(=O)c2c[nH]c3ncc(-c4ccc(Cl)cc4)cc23)c1F [vemurafenib]
Summary of the method: as §1

[5] = compound: CCCS(=O)(=O)Nc1ccc(F)c(C(=O)c2c[nH]c3ncc(Cl)cc23)c1F
Summary of the method: as §1

[6] = compound: CCCc1cc(C)[nH]c(=O)c1CNC(=O)c1cc(-c2ccnc(N3CCN(C)CC3)c2)cc2c1cnn2C(C)C
Summary of the method: as §1

givinostat = compound: CCN(CC)Cc1ccc2cc(COC(=O)Nc3ccc(C(=O)NO)cc3)ccc2c1 [givinostat]
Summary of the method: as §1

barasertib = compound: CCN(CCCOc1ccc2c(Nc3cc(CC(=O)Nc4cccc(F)c4)[nH]n3)ncnc2c1)CCOP(=O)(O)O [barasertib]
Summary of the method: as §1

Measured: log2 fold change

TBC1D10B (UniProt Q4KMP7)
inactive: [1] -0.019 | [2] 0.015 | [3] 0.025 | [4] 0 | Nexturastat A -0.051 | vemurafenib 0.004 | [5] 0.048 | [6] 0.014 | givinostat 0.018 | barasertib 0.01

SREK1 isoform 2 (UniProt Q8WXA9)
UniProt Q8WXA9, sequence (Q8WXA9 whole entry, looked up): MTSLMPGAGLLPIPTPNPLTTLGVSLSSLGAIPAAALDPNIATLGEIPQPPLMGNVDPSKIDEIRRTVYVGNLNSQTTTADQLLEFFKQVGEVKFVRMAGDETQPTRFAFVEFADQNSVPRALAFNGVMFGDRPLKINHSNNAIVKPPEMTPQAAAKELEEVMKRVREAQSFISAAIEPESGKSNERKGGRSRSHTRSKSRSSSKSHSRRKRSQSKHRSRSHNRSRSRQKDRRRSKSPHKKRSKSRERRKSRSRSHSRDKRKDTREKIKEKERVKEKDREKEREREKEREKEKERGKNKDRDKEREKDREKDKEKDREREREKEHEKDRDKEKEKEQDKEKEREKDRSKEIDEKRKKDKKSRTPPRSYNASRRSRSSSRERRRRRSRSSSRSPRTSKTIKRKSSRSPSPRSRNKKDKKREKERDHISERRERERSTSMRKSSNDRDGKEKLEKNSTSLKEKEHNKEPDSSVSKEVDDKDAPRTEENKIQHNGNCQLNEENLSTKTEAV
inactive: [1] -0.335 | [2] -0.083 | [3] 0 | [4] 0.045 | Nexturastat A 0.108 | vemurafenib 0.019 | [5] 0.096 | [6] -0.069 | givinostat 0.062 | barasertib -0.057

STAT3 (UniProt P40763)
inactive: [1] 0.012 | [2] 0.001 | [3] -0.009 | [4] -0.008 | Nexturastat A 0.005 | vemurafenib 0.101 | [5] 0.102 | [6] 0.017 | givinostat 0.089 | barasertib 0.064

STAT5A (UniProt P42229)
UniProt P42229, sequence (P42229 whole entry, looked up): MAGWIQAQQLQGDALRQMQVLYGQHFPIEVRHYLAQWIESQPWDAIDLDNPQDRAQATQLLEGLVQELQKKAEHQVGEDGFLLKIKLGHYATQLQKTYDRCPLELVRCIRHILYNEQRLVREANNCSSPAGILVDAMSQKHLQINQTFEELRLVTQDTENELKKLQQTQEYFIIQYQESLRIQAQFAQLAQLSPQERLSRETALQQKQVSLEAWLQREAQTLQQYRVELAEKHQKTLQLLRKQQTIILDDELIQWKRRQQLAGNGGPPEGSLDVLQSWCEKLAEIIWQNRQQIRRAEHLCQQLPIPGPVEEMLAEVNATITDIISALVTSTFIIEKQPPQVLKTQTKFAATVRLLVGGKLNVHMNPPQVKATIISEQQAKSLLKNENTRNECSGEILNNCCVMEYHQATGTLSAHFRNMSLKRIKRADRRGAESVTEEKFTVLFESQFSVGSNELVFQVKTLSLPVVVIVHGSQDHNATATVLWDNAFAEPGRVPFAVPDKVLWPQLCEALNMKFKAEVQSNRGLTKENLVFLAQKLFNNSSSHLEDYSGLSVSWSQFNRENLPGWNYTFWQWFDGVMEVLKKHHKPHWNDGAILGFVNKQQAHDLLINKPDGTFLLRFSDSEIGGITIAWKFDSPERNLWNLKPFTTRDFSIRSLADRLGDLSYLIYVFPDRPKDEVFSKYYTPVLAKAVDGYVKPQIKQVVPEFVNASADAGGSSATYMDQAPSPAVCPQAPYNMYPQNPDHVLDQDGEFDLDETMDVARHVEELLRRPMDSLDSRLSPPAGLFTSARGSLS
inactive: [1] -0.033 | [2] -0.113 | [3] 0.072 | [4] 0.011 | Nexturastat A -0.009 | vemurafenib 0.067 | [5] 0.067 | [6] 0.141 | givinostat 0.156 | barasertib 0.096

SPG21 (UniProt Q9NZD8)
UniProt Q9NZD8, sequence (Q9NZD8 whole entry, looked up): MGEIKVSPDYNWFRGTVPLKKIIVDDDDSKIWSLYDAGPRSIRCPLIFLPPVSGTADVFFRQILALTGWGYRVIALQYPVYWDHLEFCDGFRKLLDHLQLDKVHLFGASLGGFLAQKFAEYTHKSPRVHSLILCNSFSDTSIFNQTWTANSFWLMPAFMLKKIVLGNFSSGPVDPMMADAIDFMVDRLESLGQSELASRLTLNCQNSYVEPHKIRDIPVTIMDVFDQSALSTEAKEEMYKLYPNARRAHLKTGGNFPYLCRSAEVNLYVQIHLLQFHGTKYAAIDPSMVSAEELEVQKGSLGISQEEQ
inactive: [1] -0.108 | [2] -0.157 | [3] -0.003 | [4] 0.057 | Nexturastat A 0.016 | vemurafenib 0.044 | [5] -0.044 | [6] 0.057 | givinostat -0.014 | barasertib 0.026

TBRG4 (UniProt Q969Z0)
inactive: [1] 0.08 | [2] -0.006 | [3] 0.073 | [4] 0.151 | Nexturastat A -0.072 | vemurafenib 0.05 | [5] 0.185 | [6] -0.059 | givinostat 0.099 | barasertib 0.125

TMBIM6 isoform 2 (UniProt P55061)
UniProt P55061, sequence (P55061 whole entry, looked up): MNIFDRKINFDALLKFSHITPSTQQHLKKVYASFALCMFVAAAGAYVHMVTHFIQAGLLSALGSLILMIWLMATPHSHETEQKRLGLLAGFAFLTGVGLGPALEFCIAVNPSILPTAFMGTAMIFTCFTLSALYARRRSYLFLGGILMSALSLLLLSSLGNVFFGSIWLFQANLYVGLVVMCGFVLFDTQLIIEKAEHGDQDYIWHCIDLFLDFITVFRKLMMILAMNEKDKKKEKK
inactive: [1] -0.05 | [2] 0.045 | [3] 0.04 | [4] -0.016 | Nexturastat A -0.005 | vemurafenib -0.121 | [5] 0.048 | [6] 0.619 | givinostat 0.072 | barasertib 0.019

SPCS2 (UniProt Q15005)
inactive: [1] 0.011 | [2] 0.004 | [3] 0 | [4] 0.3 | Nexturastat A -0.052 | vemurafenib 0.075 | [5] 0.058 | [6] -0.011 | givinostat -0.009 | barasertib 0.025

SMPD4 isoform 4 (UniProt Q9NXE4)
inactive: [1] 0.022 | [2] -0.011 | [3] 0.075 | [4] 0.112 | Nexturastat A 0.075 | vemurafenib 0.02 | [5] 0.058 | [6] -0.034 | givinostat 0.066 | barasertib 0.13

SNX12 isoform 1 (UniProt Q9UMY4)
UniProt Q9UMY4, sequence (Q9UMY4 whole entry, looked up): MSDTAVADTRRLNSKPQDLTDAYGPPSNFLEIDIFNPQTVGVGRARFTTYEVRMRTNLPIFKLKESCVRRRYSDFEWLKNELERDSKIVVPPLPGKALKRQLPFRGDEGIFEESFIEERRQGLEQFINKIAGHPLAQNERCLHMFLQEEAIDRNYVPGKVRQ
inactive: [1] -0.021 | [2] -0.006 | [3] 0.032 | [4] 0.024 | Nexturastat A -0.082 | vemurafenib 0.054 | [5] 0.059 | [6] 0.008 | givinostat 0.004 | barasertib 0.062

TBC1D5 isoform 2 (UniProt Q92609)
inactive: [1] -0.051 | [2] -0.048 | [3] -0.013 | [4] 0.018 | Nexturastat A 0.01 | vemurafenib 0.048 | [5] 0.112 | [6] -0.033 | givinostat 0.049 | barasertib 0.022

SUOX (UniProt P51687)
UniProt P51687, sequence (P51687 whole entry, looked up): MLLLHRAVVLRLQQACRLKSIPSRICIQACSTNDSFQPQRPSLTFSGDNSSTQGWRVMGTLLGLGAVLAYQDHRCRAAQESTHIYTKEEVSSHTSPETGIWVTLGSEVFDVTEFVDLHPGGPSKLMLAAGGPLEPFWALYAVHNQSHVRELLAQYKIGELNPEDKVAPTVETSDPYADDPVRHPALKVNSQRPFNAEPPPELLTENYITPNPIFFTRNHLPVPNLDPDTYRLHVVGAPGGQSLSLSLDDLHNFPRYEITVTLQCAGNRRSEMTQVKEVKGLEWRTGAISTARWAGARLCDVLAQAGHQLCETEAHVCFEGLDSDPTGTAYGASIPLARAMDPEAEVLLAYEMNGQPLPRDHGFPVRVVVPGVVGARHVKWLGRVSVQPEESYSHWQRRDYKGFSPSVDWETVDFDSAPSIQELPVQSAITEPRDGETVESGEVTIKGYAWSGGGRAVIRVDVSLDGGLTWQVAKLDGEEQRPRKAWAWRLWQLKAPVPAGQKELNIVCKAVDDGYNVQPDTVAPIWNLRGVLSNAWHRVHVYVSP
active: [4] -0.334
inactive: [1] -0.012 | [2] -0.002 | [3] -0.007 | Nexturastat A -0.021 | vemurafenib -0.046 | [5] -0.051 | [6] 0.023 | givinostat -0.033 | barasertib 0.007

SLC25A36 (UniProt Q96CQ1)
inactive: [1] 0.044 | [2] 0.008 | [3] -0.172 | [4] -0.048 | Nexturastat A 0.016 | [5] 0.016 | [6] -0.067 | givinostat 0.115 | barasertib -0.011
active: vemurafenib -0.297

SURF1 (UniProt Q15526)
inactive: [1] 0.045 | [2] -0.008 | [3] -0.019 | [4] 0.087 | Nexturastat A -0.033 | vemurafenib 0.042 | [5] 0.124 | [6] -0.01 | givinostat -0.01 | barasertib 0.027

SNRNP40 (UniProt Q96DI7)
UniProt Q96DI7, sequence (Q96DI7 whole entry, looked up): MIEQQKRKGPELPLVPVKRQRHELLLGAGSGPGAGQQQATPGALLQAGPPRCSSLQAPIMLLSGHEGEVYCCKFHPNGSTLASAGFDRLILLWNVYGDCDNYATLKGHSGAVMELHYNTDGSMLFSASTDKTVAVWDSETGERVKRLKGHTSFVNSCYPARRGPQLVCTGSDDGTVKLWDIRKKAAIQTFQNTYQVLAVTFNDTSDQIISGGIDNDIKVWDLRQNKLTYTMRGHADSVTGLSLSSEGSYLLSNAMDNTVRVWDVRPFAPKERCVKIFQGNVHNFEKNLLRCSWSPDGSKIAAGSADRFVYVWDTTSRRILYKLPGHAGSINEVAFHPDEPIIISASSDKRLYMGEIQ
inactive: [1] 0.01 | [2] 0.001 | [3] -0.06 | [4] -0.023 | Nexturastat A 0 | vemurafenib -0.027 | [5] -0.046 | [6] -0.037 | givinostat -0.035 | barasertib -0.04

TBC1D15 isoform 3 (UniProt Q8TC07)
inactive: [1] 0.076 | [2] -0.028 | [3] -0.003 | [4] -0.019 | Nexturastat A 0.002 | vemurafenib 0.049 | [5] 0.12 | [6] -0.015 | givinostat 0.046 | barasertib 0.068

SUGP1 (UniProt Q8IWZ8)
UniProt Q8IWZ8, sequence (Q8IWZ8 whole entry, looked up): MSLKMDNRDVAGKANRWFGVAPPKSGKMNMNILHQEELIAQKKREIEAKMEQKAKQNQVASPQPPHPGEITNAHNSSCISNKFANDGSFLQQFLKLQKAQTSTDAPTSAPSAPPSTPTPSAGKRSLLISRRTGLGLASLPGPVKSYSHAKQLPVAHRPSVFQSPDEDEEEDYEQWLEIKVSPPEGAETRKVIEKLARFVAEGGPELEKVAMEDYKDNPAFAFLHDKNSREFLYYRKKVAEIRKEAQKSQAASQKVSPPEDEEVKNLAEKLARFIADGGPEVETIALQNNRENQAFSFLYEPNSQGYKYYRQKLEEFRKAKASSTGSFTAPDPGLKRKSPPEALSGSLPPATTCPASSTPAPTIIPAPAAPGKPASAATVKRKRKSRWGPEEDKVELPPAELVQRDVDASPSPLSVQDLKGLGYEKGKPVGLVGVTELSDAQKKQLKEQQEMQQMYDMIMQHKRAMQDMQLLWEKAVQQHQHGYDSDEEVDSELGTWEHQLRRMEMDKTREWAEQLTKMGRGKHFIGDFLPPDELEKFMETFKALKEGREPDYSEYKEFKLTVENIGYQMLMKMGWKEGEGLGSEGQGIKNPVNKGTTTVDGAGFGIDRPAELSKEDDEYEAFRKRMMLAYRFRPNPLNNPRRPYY
inactive: [1] -0.006 | [2] -0.021 | [3] 0.033 | [4] 0.065 | Nexturastat A 0.056 | vemurafenib 0.121 | [5] 0.096 | [6] -0.001 | givinostat 0.095 | barasertib 0.068

SMARCA5 (UniProt O60264)
inactive: [1] 0.042 | [2] -0.041 | [3] 0.038 | [4] 0.014 | Nexturastat A 0.107 | vemurafenib 0.085 | [5] 0.129 | [6] 0.032 | givinostat 0.149 | barasertib 0.109

SMARCE1 (UniProt Q969G3)
UniProt Q969G3, sequence (Q969G3 whole entry, looked up): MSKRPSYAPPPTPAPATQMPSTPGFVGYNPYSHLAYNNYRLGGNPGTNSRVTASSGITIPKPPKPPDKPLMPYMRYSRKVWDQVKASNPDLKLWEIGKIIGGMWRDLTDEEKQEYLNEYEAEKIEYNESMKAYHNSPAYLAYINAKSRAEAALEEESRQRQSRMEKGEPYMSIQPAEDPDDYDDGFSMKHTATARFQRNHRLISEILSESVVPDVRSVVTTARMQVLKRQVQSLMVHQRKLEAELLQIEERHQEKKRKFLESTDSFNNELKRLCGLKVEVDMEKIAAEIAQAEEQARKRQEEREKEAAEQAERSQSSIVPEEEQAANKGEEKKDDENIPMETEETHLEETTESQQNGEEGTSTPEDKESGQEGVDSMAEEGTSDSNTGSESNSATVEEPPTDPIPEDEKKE
inactive: [1] -0.025 | [2] -0.058 | [3] -0.003 | [4] 0.074 | Nexturastat A 0.121 | vemurafenib -0.123 | [5] 0.085 | [6] -0.522 | givinostat 0.028 | barasertib 0.042

SLC38A9 (UniProt Q8NBW4)
inactive: [1] 0.075 | [2] 0.007 | [3] -0.05 | [4] 0.023 | Nexturastat A 0.088 | vemurafenib -0.036 | [5] -0.012 | [6] -0.105 | givinostat 0.021 | barasertib -0.006

SUCLA2 (UniProt Q9P2R7)
UniProt Q9P2R7, sequence (Q9P2R7 whole entry, looked up): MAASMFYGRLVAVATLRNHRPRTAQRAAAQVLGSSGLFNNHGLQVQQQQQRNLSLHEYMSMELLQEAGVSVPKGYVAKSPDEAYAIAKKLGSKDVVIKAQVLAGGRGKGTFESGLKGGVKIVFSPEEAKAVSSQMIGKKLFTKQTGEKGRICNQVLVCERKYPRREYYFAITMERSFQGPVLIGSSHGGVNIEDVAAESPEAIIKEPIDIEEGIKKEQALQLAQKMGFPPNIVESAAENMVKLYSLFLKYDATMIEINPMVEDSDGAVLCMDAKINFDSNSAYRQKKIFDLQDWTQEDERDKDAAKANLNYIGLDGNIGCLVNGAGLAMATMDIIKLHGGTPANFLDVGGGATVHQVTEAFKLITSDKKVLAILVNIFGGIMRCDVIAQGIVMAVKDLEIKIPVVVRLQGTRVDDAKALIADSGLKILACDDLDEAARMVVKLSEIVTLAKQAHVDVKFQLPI
inactive: [1] -0.038 | [2] -0.018 | [3] 0.003 | [4] 0.06 | Nexturastat A -0.083 | vemurafenib 0.047 | [5] 0.008 | [6] -0.02 | givinostat -0.003 | barasertib 0.064

SPECC1 (UniProt Q5M775)
inactive: [1] -0.028 | [2] -0.015 | [3] 0.094 | [4] -0.063 | Nexturastat A -0.08 | vemurafenib -0.094 | [5] -0.06 | [6] -0.102 | givinostat 0.035 | barasertib 0.062

SLC25A38 (UniProt Q96DW6)
inactive: [1] 0.075 | [2] -0.011 | [3] -0.047 | [4] 0.076 | Nexturastat A -0.012 | vemurafenib -0.059 | [5] -0.019 | [6] -0.145 | givinostat -0.004 | barasertib 0.014

SNX11 (UniProt Q9Y5W9)
inactive: [1] -0.008 | [2] 0.012 | [3] -0.003 | [4] 0.043 | Nexturastat A 0.014 | vemurafenib 0.043 | [5] 0.025 | [6] 0.022 | givinostat -0.006 | barasertib 0.019

STOM (UniProt P27105)
inactive: [1] -0.035 | [2] 0.025 | [3] -0.041 | [4] -0.002 | Nexturastat A 0.007 | vemurafenib 0.01 | [5] -0.053 | [6] -0.092 | givinostat 0.005 | barasertib -0.017

SMC5 (UniProt Q8IY18)
inactive: [1] -0.038 | [2] -0.067 | [3] -0.017 | [4] -0.032 | Nexturastat A -0.014 | vemurafenib 0.043 | [5] -0.033 | [6] -0.02 | givinostat -0.033 | barasertib -0.048

SPTBN4 (UniProt Q9H254)
inactive: [1] -0.013 | [2] -0.037 | [3] 0.144 | [4] 0.025 | Nexturastat A 0.039 | vemurafenib -0.027 | [5] -0.036 | [6] -0.12 | givinostat 0.112 | barasertib -0.013

TLK2 isoform 2 (UniProt Q86UE8)
inactive: [1] -0.003 | [2] -0.015 | [3] -0.013 | [4] 0.02 | Nexturastat A -0.072 | vemurafenib -0.029 | [5] 0.03 | [6] -0.036 | givinostat 0.099 | barasertib -0.006

SRSF3 (UniProt P84103)
inactive: [1] -0.019 | [2] 0.047 | [3] -0.208 | [4] -0.103 | Nexturastat A 0.124 | vemurafenib -0.064 | [5] -0.173 | [6] 0.047 | givinostat -0.029 | barasertib -0.093

TFB2M (UniProt Q9H5Q4)
UniProt Q9H5Q4, sequence (Q9H5Q4 whole entry, looked up): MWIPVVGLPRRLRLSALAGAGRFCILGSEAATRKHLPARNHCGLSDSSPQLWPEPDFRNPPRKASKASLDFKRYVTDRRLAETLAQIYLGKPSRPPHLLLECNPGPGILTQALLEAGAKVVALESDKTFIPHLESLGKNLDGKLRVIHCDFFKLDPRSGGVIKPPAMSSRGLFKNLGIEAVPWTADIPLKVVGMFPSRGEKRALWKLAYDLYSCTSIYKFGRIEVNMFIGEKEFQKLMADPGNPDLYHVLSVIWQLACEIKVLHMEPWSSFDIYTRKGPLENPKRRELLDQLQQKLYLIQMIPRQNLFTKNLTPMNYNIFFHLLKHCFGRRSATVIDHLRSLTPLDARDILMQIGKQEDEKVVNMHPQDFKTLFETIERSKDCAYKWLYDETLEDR
inactive: [1] -0.017 | [2] 0 | [3] 0.008 | [4] 0.086 | Nexturastat A -0.077 | vemurafenib 0.035 | [5] 0.073 | [6] -0.058 | givinostat 0.017 | barasertib 0.048
